Data taken from PMC11006913.
Positions count from the first letter of the chain named.

Key:
Experiment in all cases: PBM; 200 nM protein, PBS
Conditions in all cases: dsDNA, one strand shown
PAX4 [1] = target: T1, PAX4 (Homo sapiens, UniProt O43316 9-242, R200K)
T1 sequence: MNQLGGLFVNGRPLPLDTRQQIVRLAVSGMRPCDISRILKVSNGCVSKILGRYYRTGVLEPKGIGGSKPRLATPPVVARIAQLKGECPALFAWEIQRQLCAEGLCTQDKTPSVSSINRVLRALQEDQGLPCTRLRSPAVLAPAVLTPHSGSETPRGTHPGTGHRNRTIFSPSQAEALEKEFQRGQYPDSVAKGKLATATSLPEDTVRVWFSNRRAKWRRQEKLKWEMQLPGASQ

PAX4 [2] = target: T2, PAX4 (Homo sapiens, UniProt O43316 9-242)
T2 sequence: T1 sequence with K192R

HOXD13 [3] = target: HOXD13 (Homo sapiens, UniProt P35453 263-343, T313R)
Sequence of HOXD13 (Homo sapiens, UniProt P35453 263-343, T313R) (P35453 263-343 T313R): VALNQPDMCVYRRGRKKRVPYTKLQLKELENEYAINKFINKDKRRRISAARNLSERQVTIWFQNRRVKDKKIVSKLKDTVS

PAX4 [4] = target: T3, PAX4 (Homo sapiens, UniProt O43316 9-242, R200Q)
T3 sequence: T1 sequence with K192Q

PITX2 = PITX2 (Homo sapiens, UniProt Q99697 72-157)
HOXD13 [5] = target: HOXD13 (Homo sapiens, UniProt P35453 263-343)
Sequence of HOXD13 (Homo sapiens, UniProt P35453 263-343) (P35453 263-343): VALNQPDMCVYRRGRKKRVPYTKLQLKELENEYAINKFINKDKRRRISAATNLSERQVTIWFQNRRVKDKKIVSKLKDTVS

PAX4 [6] = target: T4, PAX4 (Homo sapiens, UniProt O43316 9-242, F177V)
T4 sequence: T1 sequence with F169V, K192R

PAX4 [7] = target: T5, PAX4 (Homo sapiens, UniProt O43316 9-242, F177Y)
T5 sequence: T1 sequence with F169Y, K192R

HOXD13 [8] = target: HOXD13 (Homo sapiens, UniProt P35453 263-343, T313A)
Sequence of HOXD13 (Homo sapiens, UniProt P35453 263-343, T313A) (P35453 263-343 T313A): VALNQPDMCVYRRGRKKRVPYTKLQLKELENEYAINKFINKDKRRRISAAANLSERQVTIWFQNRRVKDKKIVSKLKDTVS

PAX4 [9] = target: T6, PAX4 (Homo sapiens, UniProt O43316 9-242, R227W)
T6 sequence: T1 sequence with K192R, R219W

MSX2 [10] = target: MSX2 (Homo sapiens, UniProt P35548 130-214, R199I)
Sequence of MSX2 (Homo sapiens, UniProt P35548 130-214, R199I) (P35548 130-214 R199I): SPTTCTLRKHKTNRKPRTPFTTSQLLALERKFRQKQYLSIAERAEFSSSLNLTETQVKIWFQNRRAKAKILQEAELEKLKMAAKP

MSX2 [11] = target: MSX2 (Homo sapiens, UniProt P35548 130-214)
Sequence of MSX2 (Homo sapiens, UniProt P35548 130-214) (P35548 130-214): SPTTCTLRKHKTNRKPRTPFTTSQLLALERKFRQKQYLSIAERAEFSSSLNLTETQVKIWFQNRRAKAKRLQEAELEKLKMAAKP

MSX2 [12] = target: MSX2 (Homo sapiens, UniProt P35548 130-214, F161Y)
Sequence of MSX2 (Homo sapiens, UniProt P35548 130-214, F161Y) (P35548 130-214 F161Y): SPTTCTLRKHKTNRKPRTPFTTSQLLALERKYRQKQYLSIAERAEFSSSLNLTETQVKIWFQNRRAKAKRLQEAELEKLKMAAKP

NKX2-6 [13] = target: T7, NKX2-6 (Homo sapiens, UniProt A6NCS4 118-204, R150C)
T7 sequence: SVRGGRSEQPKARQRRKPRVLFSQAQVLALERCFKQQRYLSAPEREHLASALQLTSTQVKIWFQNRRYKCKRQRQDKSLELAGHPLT

ALX3 [14] = target: ALX3 (Homo sapiens, UniProt O95076 139-225, N203Q)
Sequence of ALX3 (Homo sapiens, UniProt O95076 139-225, N203Q) (O95076 139-225 N203Q): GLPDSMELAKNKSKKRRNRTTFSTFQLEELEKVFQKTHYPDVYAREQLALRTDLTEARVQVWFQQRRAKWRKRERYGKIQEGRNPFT

ALX3 [15] = target: ALX3 (Homo sapiens, UniProt O95076 139-225)
Sequence of ALX3 (Homo sapiens, UniProt O95076 139-225) (O95076 139-225): as the sequence (O95076 139-225 N203Q) above, with Q65N counted along it

ALX3 [16] = target: ALX3 (Homo sapiens, UniProt O95076 139-225, L168Q)
Sequence of ALX3 (Homo sapiens, UniProt O95076 139-225, L168Q) (O95076 139-225 L168Q): as the sequence (O95076 139-225 N203Q) above, with L30Q, Q65N counted along it

ALX3 [17] = target: ALX3 (Homo sapiens, UniProt O95076 139-225, L168V)
Sequence of ALX3 (Homo sapiens, UniProt O95076 139-225, L168V) (O95076 139-225 L168V): as the sequence (O95076 139-225 N203Q) above, with L30V, Q65N counted along it

ALX3 [18] = target: ALX3 (Homo sapiens, UniProt O95076 139-225, N203S)
Sequence of ALX3 (Homo sapiens, UniProt O95076 139-225, N203S) (O95076 139-225 N203S): as the sequence (O95076 139-225 N203Q) above, with Q65S counted along it

HOXA2 [19] = target: HOXA2 (Homo sapiens, UniProt O43364 129-215, R185T)
Sequence of HOXA2 (Homo sapiens, UniProt O43364 129-215, R185T) (O43364 129-215 R185T): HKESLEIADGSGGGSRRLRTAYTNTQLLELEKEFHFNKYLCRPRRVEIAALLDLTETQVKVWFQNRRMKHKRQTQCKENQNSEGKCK

NKX2-6 [20] = target: T8, NKX2-6 (Homo sapiens, UniProt A6NCS4 118-204)
T8 sequence: T7 sequence with C33R

HOXA2 [21] = target: HOXA2 (Homo sapiens, UniProt O43364 129-215, R185K)
Sequence of HOXA2 (Homo sapiens, UniProt O43364 129-215, R185K) (O43364 129-215 R185K): as the sequence (O43364 129-215 R185T) above, with T57K counted along it

NKX2-6 [22] = target: T9, NKX2-6 (Homo sapiens, UniProt A6NCS4 118-204, F151L)
T9 sequence: T7 sequence with C33R, F34L

HOXA2 [23] = target: HOXA2 (Homo sapiens, UniProt O43364 129-215, Y150S)
Sequence of HOXA2 (Homo sapiens, UniProt O43364 129-215, Y150S) (O43364 129-215 Y150S): as the sequence (O43364 129-215 R185T) above, with Y22S, T57R counted along it

HOXA2 [24] = target: HOXA2 (Homo sapiens, UniProt O43364 129-215)
Sequence of HOXA2 (Homo sapiens, UniProt O43364 129-215) (O43364 129-215): as the sequence (O43364 129-215 R185T) above, with T57R counted along it

CGGCGTCA
binding signal (PAX4 [1]): 9.36 upbm affinity estimate (log intensity, higher = more binding, comparable within an allelic series) | binding signal (PAX4 [2]): 9.43 upbm affinity estimate (log intensity, higher = more binding, comparable within an allelic series) | binding signal (HOXD13 [3]): 9.54 upbm affinity estimate (log intensity, higher = more binding, comparable within an allelic series) | binding signal (PAX4 [4]): 9.37 upbm affinity estimate (log intensity, higher = more binding, comparable within an allelic series) | binding signal (PITX2): 8.08 upbm affinity estimate (log intensity, higher = more binding, comparable within an allelic series) | binding signal (HOXD13 [5]): 9.49 upbm affinity estimate (log intensity, higher = more binding, comparable within an allelic series) | binding signal (PAX4 [6]): 9.21 upbm affinity estimate (log intensity, higher = more binding, comparable within an allelic series) | binding signal (PAX4 [7]): 9.24 upbm affinity estimate (log intensity, higher = more binding, comparable within an allelic series) | binding signal (HOXD13 [8]): 9.61 upbm affinity estimate (log intensity, higher = more binding, comparable within an allelic series) | binding signal (PAX4 [9]): 9.35 upbm affinity estimate (log intensity, higher = more binding, comparable within an allelic series)

CCCCTGGC
binding signal (PAX4 [1]): 9.25 upbm affinity estimate (log intensity, higher = more binding, comparable within an allelic series) | binding signal (PAX4 [2]): 9.29 upbm affinity estimate (log intensity, higher = more binding, comparable within an allelic series) | binding signal (MSX2 [10]): 9.36 upbm affinity estimate (log intensity, higher = more binding, comparable within an allelic series) | binding signal (PAX4 [4]): 9.32 upbm affinity estimate (log intensity, higher = more binding, comparable within an allelic series) | binding signal (PAX4 [6]): 9.09 upbm affinity estimate (log intensity, higher = more binding, comparable within an allelic series) | binding signal (MSX2 [11]): 9.68 upbm affinity estimate (log intensity, higher = more binding, comparable within an allelic series) | binding signal (PAX4 [7]): 9.12 upbm affinity estimate (log intensity, higher = more binding, comparable within an allelic series) | binding signal (MSX2 [12]): 9.68 upbm affinity estimate (log intensity, higher = more binding, comparable within an allelic series) | binding signal (PAX4 [9]): 9.26 upbm affinity estimate (log intensity, higher = more binding, comparable within an allelic series)

ATTATTTC
binding signal (PAX4 [1]): 10.8 upbm affinity estimate (log intensity, higher = more binding, comparable within an allelic series) | binding signal (PAX4 [2]): 11.1 upbm affinity estimate (log intensity, higher = more binding, comparable within an allelic series) | binding signal (PAX4 [4]): 10.9 upbm affinity estimate (log intensity, higher = more binding, comparable within an allelic series) | binding signal (PAX4 [6]): 10.4 upbm affinity estimate (log intensity, higher = more binding, comparable within an allelic series)

CCGCCCCG
binding signal (PAX4 [1]): 9.25 upbm affinity estimate (log intensity, higher = more binding, comparable within an allelic series) | binding signal (PAX4 [2]): 9.35 upbm affinity estimate (log intensity, higher = more binding, comparable within an allelic series) | binding signal (NKX2-6 [13]): 9.69 upbm affinity estimate (log intensity, higher = more binding, comparable within an allelic series) | binding signal (PAX4 [4]): 9.16 upbm affinity estimate (log intensity, higher = more binding, comparable within an allelic series) | binding signal (PAX4 [6]): 9.13 upbm affinity estimate (log intensity, higher = more binding, comparable within an allelic series) | binding signal (PAX4 [7]): 9.21 upbm affinity estimate (log intensity, higher = more binding, comparable within an allelic series) | binding signal (PAX4 [9]): 9.44 upbm affinity estimate (log intensity, higher = more binding, comparable within an allelic series)

CCAGGGGG
binding signal (PAX4 [1]): 9.05 upbm affinity estimate (log intensity, higher = more binding, comparable within an allelic series) | binding signal (PAX4 [2]): 9.19 upbm affinity estimate (log intensity, higher = more binding, comparable within an allelic series) | binding signal (ALX3 [14]): 7.64 upbm affinity estimate (log intensity, higher = more binding, comparable within an allelic series) | binding signal (PAX4 [4]): 9.12 upbm affinity estimate (log intensity, higher = more binding, comparable within an allelic series) | binding signal (PAX4 [6]): 9.04 upbm affinity estimate (log intensity, higher = more binding, comparable within an allelic series) | binding signal (ALX3 [15]): 7.54 upbm affinity estimate (log intensity, higher = more binding, comparable within an allelic series) | binding signal (PAX4 [7]): 9.08 upbm affinity estimate (log intensity, higher = more binding, comparable within an allelic series) | binding signal (ALX3 [16]): 7.58 upbm affinity estimate (log intensity, higher = more binding, comparable within an allelic series) | binding signal (ALX3 [17]): 7.54 upbm affinity estimate (log intensity, higher = more binding, comparable within an allelic series) | binding signal (PAX4 [9]): 9.06 upbm affinity estimate (log intensity, higher = more binding, comparable within an allelic series) | binding signal (ALX3 [18]): 7.57 upbm affinity estimate (log intensity, higher = more binding, comparable within an allelic series)

CGGTACCG
binding signal (PAX4 [1]): 9.38 upbm affinity estimate (log intensity, higher = more binding, comparable within an allelic series) | binding signal (PAX4 [2]): 9.43 upbm affinity estimate (log intensity, higher = more binding, comparable within an allelic series) | binding signal (HOXA2 [19]): 7.62 upbm affinity estimate (log intensity, higher = more binding, comparable within an allelic series) | binding signal (ALX3 [14]): 7.72 upbm affinity estimate (log intensity, higher = more binding, comparable within an allelic series) | binding signal (NKX2-6 [20]): 9.13 upbm affinity estimate (log intensity, higher = more binding, comparable within an allelic series) | binding signal (PAX4 [4]): 9.37 upbm affinity estimate (log intensity, higher = more binding, comparable within an allelic series) | binding signal (HOXA2 [21]): 10.4 upbm affinity estimate (log intensity, higher = more binding, comparable within an allelic series) | binding signal (PAX4 [6]): 9.37 upbm affinity estimate (log intensity, higher = more binding, comparable within an allelic series) | binding signal (ALX3 [15]): 7.9 upbm affinity estimate (log intensity, higher = more binding, comparable within an allelic series) | binding signal (PAX4 [7]): 9.28 upbm affinity estimate (log intensity, higher = more binding, comparable within an allelic series) | binding signal (ALX3 [16]): 7.73 upbm affinity estimate (log intensity, higher = more binding, comparable within an allelic series) | binding signal (NKX2-6 [22]): 9.24 upbm affinity estimate (log intensity, higher = more binding, comparable within an allelic series) | binding signal (ALX3 [17]): 7.69 upbm affinity estimate (log intensity, higher = more binding, comparable within an allelic series) | binding signal (PAX4 [9]): 9.32 upbm affinity estimate (log intensity, higher = more binding, comparable within an allelic series) | binding signal (HOXA2 [23]): 10.4 upbm affinity estimate (log intensity, higher = more binding, comparable within an allelic series) | binding signal (ALX3 [18]): 7.78 upbm affinity estimate (log intensity, higher = more binding, comparable within an allelic series) | binding signal (HOXA2 [24]): 7.54 upbm affinity estimate (log intensity, higher = more binding, comparable within an allelic series)

GAAGGACC
binding signal (PAX4 [1]): 9.27 upbm affinity estimate (log intensity, higher = more binding, comparable within an allelic series) | binding signal (PAX4 [2]): 9.3 upbm affinity estimate (log intensity, higher = more binding, comparable within an allelic series) | binding signal (ALX3 [14]): 7.9 upbm affinity estimate (log intensity, higher = more binding, comparable within an allelic series) | binding signal (PAX4 [4]): 9.41 upbm affinity estimate (log intensity, higher = more binding, comparable within an allelic series) | binding signal (PAX4 [6]): 9.34 upbm affinity estimate (log intensity, higher = more binding, comparable within an allelic series) | binding signal (ALX3 [15]): 7.9 upbm affinity estimate (log intensity, higher = more binding, comparable within an allelic series) | binding signal (PAX4 [7]): 9.33 upbm affinity estimate (log intensity, higher = more binding, comparable within an allelic series) | binding signal (ALX3 [16]): 7.8 upbm affinity estimate (log intensity, higher = more binding, comparable within an allelic series) | binding signal (ALX3 [17]): 7.85 upbm affinity estimate (log intensity, higher = more binding, comparable within an allelic series) | binding signal (PAX4 [9]): 9.46 upbm affinity estimate (log intensity, higher = more binding, comparable within an allelic series) | binding signal (ALX3 [18]): 7.83 upbm affinity estimate (log intensity, higher = more binding, comparable within an allelic series)

CCCCGGAG
binding signal (PAX4 [1]): 9.33 upbm affinity estimate (log intensity, higher = more binding, comparable within an allelic series) | binding signal (PAX4 [2]): 9.37 upbm affinity estimate (log intensity, higher = more binding, comparable within an allelic series) | binding signal (NKX2-6 [13]): 9.25 upbm affinity estimate (log intensity, higher = more binding, comparable within an allelic series) | binding signal (PAX4 [4]): 9.35 upbm affinity estimate (log intensity, higher = more binding, comparable within an allelic series) | binding signal (PAX4 [6]): 9.22 upbm affinity estimate (log intensity, higher = more binding, comparable within an allelic series) | binding signal (PAX4 [7]): 9.27 upbm affinity estimate (log intensity, higher = more binding, comparable within an allelic series) | binding signal (PAX4 [9]): 9.32 upbm affinity estimate (log intensity, higher = more binding, comparable within an allelic series)

CATTTAAC
binding signal (PAX4 [1]): 10.7 upbm affinity estimate (log intensity, higher = more binding, comparable within an allelic series) | binding signal (PAX4 [2]): 10.9 upbm affinity estimate (log intensity, higher = more binding, comparable within an allelic series) | binding signal (PAX4 [4]): 10.8 upbm affinity estimate (log intensity, higher = more binding, comparable within an allelic series) | binding signal (PAX4 [6]): 10.2 upbm affinity estimate (log intensity, higher = more binding, comparable within an allelic series)
